Values joined by “and” are separate entries in the source; they are usually repeats but may differ in a detail not shown here. Equal values may be shown once. Records with an inconclusive call do not appear. Active and inactive are the calls of the source. Unless noted, the call rests on the fitted dose curve; in most records, active means well fitted curve in the direction sought with a large enough effect; inconclusive means small, poorly fitted or top-dose-only effect, or another doubt; inactive means no such curve, though single readings can be large; an effect the other way counts as inactive or inconclusive.
What was measured:
[1] = Cell Viability - BJ (AID 421; calls by dose curve;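 further: potency means the concentration at half of the fitted maximal effect; cells exposed to compound for 40 hours at 37 °C before readout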); details: BJ fibroblast viability, qHTS
Summary of the method: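 Cytotoxicity as drop in intracellular ATP (CellTiter-Glo, 20 min RT) after 40 hr compound exposure of BJ fibroblasts at 37 °C. Titrations scaled between DMSO and 100 uM tamoxifen, Hill-fitted for AC50.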

[2] = Cell Viability - Mesenchymal (AID 546); details: mesenchymal cells viability, qHTS; series mostly up to 91.7 µM;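 further: cells exposed to compound for 40 hours before reading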
Summary of the method: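 Human kidney mesenchymal cells from normal renal glomeruli, 1000 cells/well, rested 5 hr at 37 °C, then treated 40 hr at 37 °C in complete medium. Cellular ATP read by CellTiter-Glo luminescence; AC50 from Hill-equation fits.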

[3] = Cellular Toxicity (caspase-3) HepG2 (AID 654); details: HepG2 caspase-3 activation, luminescence, 0% = DMSO only, 100% = tamoxifen; series mostly up to 92.2 µM;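 further: cells exposed to compound for 16 hours before reading; 0% = DMSO alone and 100% = caspase signal from 100 µM tamoxifen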
Summary of the method: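 Cells plated 5 hr at 37 °C, compound added, incubated 16 hr at 37 °C. Caspase-Glo 3/7 reagent followed, 20 min at room temperature, then luminescence read. Activation scored as signal increase; AC50 from Hill fit.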

[4] = Cellular Toxicity (caspase-3) HUV-EC-C (AID 656); details: HUV-EC-C cells, caspase-3 activation (apoptosis), vehicle = 0, 100 µM tamoxifen = 100%; series mostly up to 92.2 µM
Summary of the method: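 Luminescent caspase-3/7 activation (aminoluciferin substrate cleavage) in HUV-EC-C cells after 16 hr compound exposure, 37°C. Signal normalized to DMSO basal and 100 uM tamoxifen as 100%; AC50 from concentration-response fitted with the Hill equation.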

[5] = Cellular Toxicity (caspase-3) BJ (AID 658); details: BJ fibroblasts, luminescence, normalized: DMSO 0%, staurosporine 100%; series mostly up to 91.7 µM;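 further: cells exposed to compound for 16 hours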
Summary of the method: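 BJ human foreskin fibroblasts, 1000 cells/well, treated 16 hours at 37 °C in complete medium; caspase 3/7 activity by Caspase-Glo luminescence after 1 hr at room temperature. Normalized to DMSO and 10 uM staurosporine; AC50 from Hill fits.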

[6] = Cellular Toxicity (caspase-3) MRC-5 (AID 659); details: MRC-5 cells, luminescence, normalized: DMSO 0%, 10 µM staurosporine 100%; series mostly up to 91.7 µM
Summary of the method: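 MRC-5 human normal lung fibroblasts, 1500 cells/well, treated 16 h at 37 °C in complete medium. Caspase 3/7 measured by Caspase-Glo luminescence after 1 h at room temperature. Normalized to DMSO and 10 uM staurosporine; AC50 from Hill fit.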

[7] = Cellular Toxicity (caspase-3) SK-N-SH (AID 661); details: SK-N-SH caspase-3 activation, qHTS; series mostly up to 91.7 µM;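 further: cells exposed to compound for 16 hours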
Summary of the method: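 Human neuroblastoma SK-N-SH, 1500 cells/well, 5 hr pre-incubation, then compound 16 hr, 37 °C. Caspase-Glo 3/7 reagent, 1 hr RT, luminescence. Norm. to DMSO/10 uM staurosporine; Hill-fit AC50.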

[8] = Cellular Toxicity (caspase-3) Hek293 (AID 664); details: HEK293 caspase-3 activation, DMSO = 0%, 100 µM tamoxifen = 100%; at 92.2 µM (top of the series);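 further: cells exposed to compound for 16 h at 37 °C before readout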
Summary of the method: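 Cells plated, 5 hr at 37 °C; compounds added; 16 hr at 37 °C; Caspase-Glo 3/7 reagent, 20 min RT; luminescence read. Activation expressed relative to DMSO and 100 uM tamoxifen, AC50 by Hill model.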

[9] = MultiTox-Fluor Cytotoxicity Assay - LYMP1-001 - Dead Cells (AID 946); details: LYMP1-001 lymphoblastoid cells, dead-cell protease fluorescence; series mostly up to 92.2 µM
Summary of the method: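 Cytotoxicity as increased dead-cell protease fluorescence (bis-AAF-R110, 485/520 nm), read 60 min after MultiTox-Fluor reagent. Human lymphoblastoid line exposed 16 h; Hill-fitted AC50, with DMSO as 0% and 15 uM tetraoctylammonium bromide as 100%.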

[10] = Cell Viability - LYMP1-002 - Assay at 16 hr (AID 948); details: LYMP1-002 lymphoblastoid cell viability; series mostly up to 92.2 µM;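 further: 0% = DMSO alone and full effect = 92 µM tetraoctylammonium bromide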
Summary of the method: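 LYMP1-002 human lymphoblastoid cells, 2500/well; 5 hr 37 C; cpd 16 hr 37 C; CellTiter-Glo 30 min RT; luminescence (ATP). Concentration-response, Hill-fit AC50. Pos ctrl tetraoctylammonium bromide.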

[11] = MultiTox-Fluor Cytotoxicity Assay - LYMP1-002 - Live Cells (AID 955); details: LYMP1-002 lymphoblastoid live-cell protease fluorescence viability; series mostly up to 46.1 µM;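 further: cells exposed to compound for 16 hours; on the % scale 0 is the no-effect control and ±100 the full control effect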
Summary of the method: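 Read-out is live-cell protease activity (cell-permeant GF-AFC substrate, fluorescence Ex/Em=405/510), where a decrease indicates acute toxicity. Human lymphoblastoid cells were treated 16 hours at 37 C in a concentration series, and AC50 values came from standard Hill modelling.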

[12] = MultiTox-Fluor Cytotoxicity Assay - LYMP1-003 - Dead Cells (AID 961); details: LYMP1-003 lymphoblastoid cells, dead-cell protease fluorescence; series mostly up to 92.2 µM; further: nearly all actives have a fitted effect of over 70% in size
Summary of the method: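 Dead-cell protease release, detected as bis-AAF-R110 fluorescence at 485/520 nm, was measured in LYMP1-003 cells after 16 h compound treatment at 37 C. AC50 values came from Hill-modeled qHTS curves normalized to DMSO (0%) and 15 uM tetraoctylammonium bromide (100%).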

[13] = MultiTox-Fluor Cytotoxicity Assay - LYMP1-003 - Live Cells (AID 962); details: LYMP1-003 lymphoblastoid cells, MultiTox-Fluor live-cell protease fluorescence; series mostly up to 92.2 µM;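 further: cells exposed to compound for 16 hours at 37 °C; 0% = DMSO only and full loss = 92 µM tetraoctylammonium bromide; cytotoxic hits lower the live-cell protease signal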
Summary of the method: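 qHTS, 1536-well; 2500 cells/well LYMP1-003; 5 hr 37 C settle; cpd 16 hr 37 C; MultiTox-Fluor reagent 60 min RT; live-cell protease fluor. 405/510; Hill-fit AC50; tetraoctylammonium bromide pos. ctrl.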

[14] = Cell Viability - LYMP1-003 - Assay at 24 hr (AID 963); details: LYMP1-003 lymphoblastoid cell viability; series mostly up to 92.2 µM;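 further: plate controls were DMSO only for no effect and tetraoctylammonium bromide positive control for full effect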
Summary of the method: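 Cells seeded at 2500/well, 5 hr at 37 C; compounds added; 24 hr at 37 C; CellTiter-Glo added, 30 min room temperature; luminescence read. Decrease in ATP taken as cytotoxicity, AC50 from Hill modelling.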

[15] = Cell Viability - LYMP2-003 (AID 965); details: LYMP2-003 lymphoblastoid cell viability; series mostly up to 92.2 µM;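 further: cells exposed to compounds for 24 h before reading; nearly all actives have a fitted effect of over 50% in size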; further: potency means the concentration at half of the fitted maximal effect
Summary of the method: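 CellTiter-Glo luminescence (cellular ATP) after 24 h compound exposure at 37 C in complete medium; 2500 cells/well, 5 h settling beforehand. Concentration-response fitted to standard Hill equation for AC50. Tetraoctylammonium bromide served as positive control.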

[16] = Cell Viability - LYMP2-025 (AID 976); details: LYMP2-025 lymphoblastoid cell viability; series mostly up to 92.2 µM;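 further: plate controls were DMSO only for no effect and tetraoctylammonium bromide control for full effect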
Summary of the method: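 Seed 2500 LYMP2-025 cells/well; 5 hr at 37 C; add compound; 24 hr at 37 C; add CellTiter-Glo; 30 min RT; read luminescence. AC50 from Hill-modelled concentration-response.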

[17] = Cell Viability - LYMP2-016 (AID 984); details: LYMP2-016 lymphoblastoid cell viability, qHTS; series mostly up to 92.2 µM;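 further: cells exposed to compound for 24 hours at 37 °C; nearly all actives have a fitted effect of over 55% in size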; further: potency means the concentration at half of the fitted maximal effect
Summary of the method: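 qHTS, 1536-well: 2500 LYMP2-016 cells/well, 5 hr 37 C, compound added, 24 hr 37 C, CellTiter-Glo 30 min RT, luminescence. Tetraoctylammonium bromide positive control. AC50 via Hill fit.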

[18] = Cell Viability - LYMP2-026 (AID 989); details: LYMP2-026 lymphoblastoid cell viability, qHTS; series mostly up to 92.2 µM; further: nearly all actives have a fitted effect of over 50% in size; further: potency means the concentration at half of the fitted maximal effect
Summary of the method: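 Luminescent ATP signal (CellTiter-Glo, 30 min room temperature) measures viable lymphoblastoid cells after 24 hr compound treatment at 37 C. Decreased ATP reflects acute toxicity; AC50 values come from Hill-equation modeling.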

[19] = qHTS Assay for Identification of Small Molecule Inducers of Hypoxia Response (AID 2120; active means well fitted curve in the direction sought with a large enough effect in the signal ratio, with a control signal flat, not every such curve was filed as active; the % refers to the signal ratio; further: 0% is about no effect); details: hypoxia response reporter cells, beta-lactamase ratio readout; series mostly up to 104 µM
Summary of the method: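 ME-180 HRE-bla cells plated in Opti-MEM/0.5% dialyzed FBS, rested 4-5 h, then dosed with compound titrations by pin tool. After 17 h at 37 degrees C, CCF4 dye loaded 2.5 h at RT; 460/530 nm ratio gave %Activity and AC50.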

[20] = target: Peroxisome proliferator-activated receptor alpha (Homo sapiens) (UniProt Q07869); experiment: qHTS assay for small molecule agonists of the peroxisome proliferator-activated receptor alpha (PPARalpha) signaling pathway (AID 651778); details: PathHunter PPARalpha complementation, chemiluminescence, 6 h; active compounds read high; further: % of control where 0% means no effect
Chain of Peroxisome proliferator-activated receptor alpha (Homo sapiens) (Q07869 whole entry, looked up, the tested form may be a part): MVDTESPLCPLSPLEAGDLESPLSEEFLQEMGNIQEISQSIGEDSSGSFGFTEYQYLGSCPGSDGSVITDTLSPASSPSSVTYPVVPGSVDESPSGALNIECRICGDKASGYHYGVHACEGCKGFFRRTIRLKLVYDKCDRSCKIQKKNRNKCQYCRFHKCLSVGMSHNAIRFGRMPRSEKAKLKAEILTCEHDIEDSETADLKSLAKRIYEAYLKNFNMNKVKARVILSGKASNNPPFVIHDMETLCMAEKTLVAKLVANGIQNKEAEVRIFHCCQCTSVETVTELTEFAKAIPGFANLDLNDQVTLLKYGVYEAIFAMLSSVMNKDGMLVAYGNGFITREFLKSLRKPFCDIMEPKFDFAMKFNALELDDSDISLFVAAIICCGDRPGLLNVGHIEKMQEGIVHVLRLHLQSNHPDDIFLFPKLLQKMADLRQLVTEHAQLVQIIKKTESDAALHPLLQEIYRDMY
Summary of the method: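 Enzyme-fragment complementation assay in which ligand-bound PPARalpha translocates and forms an active enzyme that generates chemiluminescence. Cells were plated overnight, exposed to compound for 6 hr at 37 C, and then given detection reagent for 60 min at room temperature.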

O=[N+]([O-])c1ccccc1CCl
inactive: Potency [1] > 92 µM | Potency [2] | outcome [3] | outcome [4] | outcome [5] | outcome [6] | Potency [7] | caspase-3 activation [8] 0.434% | outcome [9] | outcome [10] | outcome [11] | Potency [12] | outcome [13] | outcome [14] | Potency [15] | Potency [16] | Potency [17] | Potency [18] | Potency [19] | max response [20] -1.86%

Cc1cc(C)cc(OP(=O)(Oc2cc(C)cc(C)c2)Oc2cc(C)cc(C)c2)c1
inactive: Potency [1] > 92 µM | Potency [2] | outcome [3] | outcome [4] | outcome [5] | outcome [6] | Potency [7] | caspase-3 activation [8] 1.43% | outcome [10] | outcome [11] | outcome [13] | outcome [14] | Potency [15] | Potency [16] | Potency [17] | Potency [18] | Potency [19] | max response [20] -0.353%

CN1CSC(=S)N(C)C1
inactive: Potency [1] > 92 µM | Potency [2] | outcome [3] | outcome [4] | outcome [5] | outcome [6] | Potency [7] | outcome [9] | Potency [12] | Potency [19] | max response [20] -4.77% and -6.32%
active: Potency [15] 31.6 µM | Potency [17] 39.8 µM | Potency [18] 39.8 µM

ClCc1ccccn1
inactive: Potency [1] > 92 µM | Potency [2] | outcome [3] | outcome [4] | outcome [5] | outcome [6] | Potency [7] | caspase-3 activation [8] 0.273% | outcome [9] | outcome [10] | outcome [11] | Potency [12] | outcome [13] | outcome [14] | Potency [15] | Potency [16] | Potency [17] | Potency [18] | Potency [19] | max response [20] -1.73% and -0.41%

CC(C)(OOC(C)(C)c1ccccc1)c1ccccc1
inactive: Potency [1] > 92 µM | Potency [2] | outcome [3] | outcome [4] | outcome [5] | outcome [6] | Potency [7] | caspase-3 activation [8] 4.99% | outcome [9] | outcome [10] | outcome [11] | Potency [12] | outcome [13] | outcome [14] | Potency [15] | Potency [16] | Potency [17] | Potency [18] | Potency [19] | max response [20] -0.439% and 3.52%

Nc1cccc2ccccc12
active: caspase-3 activation [8] 156%
inactive: Potency [1] > 92 µM | Potency [2] | outcome [3] | outcome [4] | outcome [5] | outcome [6] | Potency [7] | outcome [9] | outcome [10] | outcome [11] | Potency [12] | outcome [13] | outcome [14] | Potency [15] | Potency [16] | Potency [17] | Potency [18] | Potency [19] | max response [20] -2.99%

CCN(N=O)C(N)=O
inactive: Potency [1] > 92 µM | Potency [2] | outcome [3] | outcome [4] | outcome [5] | outcome [6] | Potency [7] | caspase-3 activation [8] 0.506% | outcome [9] | outcome [10] | outcome [11] | Potency [12] | outcome [13] | outcome [14] | Potency [15] | Potency [16] | Potency [17] | Potency [18] | Potency [19] | max response [20] 1.39%

COc1cc(-c2ccc(N)c(OC)c2)ccc1N
inactive: Potency [1] > 92 µM | Potency [2] | outcome [3] | outcome [4] | outcome [5] | outcome [6] | Potency [7] | caspase-3 activation [8] -1.4% | outcome [9] | outcome [10] | outcome [11] | Potency [12] | outcome [13] | outcome [14] | Potency [15] | Potency [16] | Potency [17] | Potency [18] | Potency [19] | max response [20] -3.45% and -1.48% and -1.31%

COP(=S)(OC)SCn1nnc2ccccc2c1=O
inactive: Potency [1] > 92 µM | Potency [2] | outcome [3] | outcome [4] | outcome [5] | outcome [6] | Potency [7] | caspase-3 activation [8] 0.18% | outcome [9] | outcome [10] | outcome [11] | outcome [13] | outcome [14] | Potency [15] | Potency [16] | Potency [17] | Potency [18] | Potency [19] | max response [20] -5.24% and -2.4%
